Screening results from PubChem BioAssay.
The list is not random: actives were taken first. Their share in the collection is about 3.8%.
HepG2 viability = kills HepG2 cells in TGF-b inhibitor counter-screen. HepG2 CAGA-GFP viability, ATP luminescence, 18 h. Potency, µM (titrated, usually from 46.1 µM), usual class: cytotoxic. 0.76% of 410,000 active. AID 588856
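HepG2 CAGA-GFP cells (1000/well, DMEM with 1% FBS) received compound, then TGF-beta at 500 pg/mL final, and were incubated 18 hours at 37 degrees C. Viability was read by CellTiter-Glo luminescence. Media-only wells were set as complete cell-killing and DMSO as no toxicity.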
A549 viability = counter-screen for Nrf2 inhibitors: cytotoxicity in A549 cells. A549 ARE-Fluc cells, CellTiter-Fluor viability, 18-24 h. Potency, µM (doses to about 46 µM), most hits filed as inhibitors. 0.16% of 390,000 active. AID 504648
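Cytotoxicity counterscreen: CellTiter-Fluor fluorescence was measured in A549 ARE_Fluc cells after 18-24 h of compound exposure in a concentration series. The subsequent BugLite luminescent read reports ARE-luciferase activity.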
ATXN viability = viability counter-screen for ATXN expression inhibitors. S2 cells (HEK-293 line with an ATXN2-luciferase reporter) viability, CellTiter-Fluor protease fluorescence, 24 h. Potency, µM (highest dose often 56.7 µM), most hits filed as cytotoxic. 0.49% of 400,000 active. AID 651635; note: nearly all actives have a fitted effect of over 40% in size
TGFb SMAD3 inh = TGF-b pathway inhibition; HepG2 CAGA-GFP TGF-b/SMAD3 reporter, GFP fluorescence, 18 h; TGF-beta stimulated, 500 pg/mL final; 1.2% of 410,000 active; Potency, µM (series often up to 46.1 µM), hits mostly inhibitors; note: nearly all actives have a fitted effect of over 65% in size
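HEPG2 CAGA-GFP cells (1000/well, DMEM with 1% FBS) were pre-incubated 2 h at 37 degrees C, given compound by pin tool, then stimulated with TGF-beta at 500 pg/mL final for 18 h before per-cell GFP fluorescence imaging.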
Nrf2 inh = blocks Nrf2 signaling; A549 ARE-Fluc reporter, luciferase luminescence, 18-24 h; Potency, µM (top dose mostly 46 µM), most hits filed as inhibitors; 2.1% of 360,000 active; AID 504444; note: nearly all actives have a fitted effect of over 60% in size
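Concentration-response testing used A549 ARE_Fluc cells at 5000 cells/well. Following an 18-24 h compound incubation, viability was read by fluorescence (Ex 405/Em 525) and luciferase output by luminescence.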
ATXN2 expr inh = reduces ATXN2 reporter expression in HEK-293 cells; 0.72% of 360,000 active; HEK-293 ATXN2-luciferase reporter, luminescence, 24 h; AID 1745845; Potency, µM (highest dose often 57 µM), most hits filed as inhibitors; note: nearly all actives have a fitted effect of over 55% in size
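ATXN2-luciferase reporter cells (luciferase flanked by upstream and downstream ATXN2 gene portions) were treated 24 h at 37 °C with compounds at up to 57 uM. SteadyGlo luminescence gave expression; GF-AFC fluorescence gave viability.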
Hits are given with their value; n = inactive; u = inconclusive; x = no result given. Calls come from the whole dose curve; as a rule, active = well fitted curve in the direction sought with a large enough effect; inconclusive = small, poorly fitted or top-dose-only effect, or another doubt; inactive = no such curve, though single readings can be large; an effect the other way counts as inactive or inconclusive.

SMILES | HepG2 viability | A549 viability | ATXN viability | TGFb SMAD3 inh | Nrf2 inh | ATXN2 expr inh
COc1ccc([C@@H]2C[C@H]3[C@@H](CN2S(=O)(=O)c2ccccc2)C(=O)C[C@@H](c2cccc4ccccc24)N3S(=O)(=O)c2ccc(C)cc2)cc1 | n | x | n | n | x | n
COC(=O)N1C(=O)[C@@](Cc2ccccc2)(c2ccccc2)N1C(=O)OC | n | n | u | 7.9µM | u | u
O=C(N/N=C/c1cccc([N+](=O)[O-])c1)c1cccc(Br)c1 | n | n | n | n | n | n
Cc1ccc(C)c(NC(=O)Cn2cnc3nc4c(cc3c2=O)CCCC4)c1 | n | n | n | n | x | n
CCN(CC)C(=O)Cn1cnc2sc(C(=O)Nc3cc(OC)c(OC)c(OC)c3)c(C)c2c1=O | n | n | n | n | u | n
COC(=O)c1ccccc1NC(=O)C1CC(c2ccc(F)cc2)=NO1 (centres undefined) | n | n | n | n | 4.11µM | n
COCCCNC(=O)C1CCN(C(=O)c2cc3sccc3n2Cc2ccc(Cl)cc2)CC1 | n | n | x | u | u | x
O=C(Nc1ccc(N2CCCC2)c(Cl)c1)c1ccc([N+](=O)[O-])o1 | n | u | n | u | u | n
CCc1ccc(NC(=O)CSc2nc3c(sc4ccccc43)c(=O)n2CCN(CC)CC)cc1 | n | n | n | n | x | n
CCOc1ccc(C(=O)COC(=O)c2cc([N+](=O)[O-])ccc2N2CCOCC2)cc1 | n | n | u | n | n | n
CN(C)S(=O)(=O)c1cccc(NC(=O)CSc2nc3ccccc3n2-c2ccccc2)c1 | n | u | n | u | 18µM | n
CSCC[C@H](NC(=O)OC(C)(C)C)c1nnc(SCc2ccccc2)o1 | n | n | n | n | x | n
CCOc1ccc(-n2c(Cc3ccccc3)nnc2SCc2nc(-c3cccs3)no2)cc1 | n | u | u | u | 18µM | u
COc1ccc(S(=O)(=O)N(CC(=O)NC(C)c2ccccc2)c2ccc(C)cc2)cc1OC (centres undefined) | 22µM | n | 22µM | u | n | u
O=C(NCc1ccccc1)c1ccc(CNS(=O)(=O)c2ccc(Br)cc2)cc1 | n | n | n | n | n | n
CN(C)CCCNC(=O)C(=O)NCC1CCCO1 (centres undefined) | n | n | n | n | n | n
CC#CCN1c2ccccc2[C@]23C[C@@H](C(=O)OC)N(C(=O)c4cc(C)oc4C)C2=NC(C(=O)OC)=C(C(=O)OC)[C@H]13 | n | n | u | n | 16µM | n
O=C(CCNC(=O)c1ccc([N+](=O)[O-])cc1)NCc1ccco1 | n | n | n | n | n | n
COc1ccc(/C=C\c2onc(C)c2S(=O)(=O)N2CCC(C(=O)Nc3ccc(C)c(F)c3)CC2)cc1 | n | n | x | 11µM | u | x
Cc1nc(-c2ccccc2)[nH]c(=O)c1Oc1ccc(Cl)cc1Cl | n | n | n | n | 21µM | x
COC(=O)C1=C(C)NC2=C(C(=O)CC(C)(C)C2)C1c1cn(Cc2ccc(Br)cc2)nc1-c1ccccc1 (centres undefined) | n | n | n | n | 13µM | n
COc1ccc(-c2noc(CSc3nnc(C)n3-c3ccc(C)c(C)c3)n2)c(OC)c1 | n | n | n | n | n | n
CC(=O)Nc1nnc(CSCc2ccccc2F)s1 | 7.9µM | n | n | n | u | n
CCn1cc([N+](=O)[O-])c(C(=O)N2N=C(c3ccc(Cl)c(Cl)c3)CC2c2ccccc2O)n1 (centres undefined) | n | u | x | 11.2µM | u | u
Cc1nc2ccccc2c2oc(C(=O)Nc3ccc(C(C)C)cc3)cc12 | n | u | n | n | 15µM | u
SMILES | HepG2 viability | A549 viability | ATXN viability | TGFb SMAD3 inh | Nrf2 inh | ATXN2 expr inh
Cc1nc(-c2ccc(NC(=O)c3ccco3)cc2)cs1 | n | n | n | n | 7.3µM | 4µM
CCC1=C(OC(=O)N(CC)CC)N2C(=O)OC(=NCc3ccccc3)[C@]2(C)[C@H]2C1=CC[C@H]1C(=O)NC(=O)[C@H]12 | n | n | n | n | 18µM | n
O=C(COc1ccc2c(-c3ccccc3)cc(=O)oc2c1)Nc1ccc(CCO)cc1 | n | n | u | n | 10µM | x
CCn1c(SCC(=O)Nc2cccc(Cl)c2)nnc1-c1nonc1NC(C)=O | n | n | x | n | n | n
Cc1ccc(C)c(N2CCN(C(=O)c3ccc(CS(=O)Cc4ccc(Cl)cc4)o3)CC2)c1 (centres undefined) | n | u | n | u | 20.6µM | u
C(=N\Nc1nc(-c2ccccn2)nc2ccccc12)/c1ccccc1 | n | u | x | 1.8µM | u | x
CC(C)COc1ccc(CNC(=S)Nc2ccccc2)cc1Cl | 13µM | n | n | 11µM | n | n
CCN(CC)CCOc1ccc(Br)cc1 | n | n | n | n | n | n
CCOC(=O)c1ccc(S(=O)(=O)N2CCN(C(=O)C3CSC4(C)CCC(=O)N34)CC2)cc1 (centres undefined) | n | n | n | n | n | x
O=C1c2[nH]nc(-c3ccc(Br)cc3)c2C(c2cccc(O)c2)N1c1ccc(Cl)cc1 (centres undefined) | 14µM | n | x | 7.1µM | u | u
COc1ccc(-c2nc3sc(CCNC(=O)c4ccc(Br)o4)c(C)n3n2)cc1 | n | n | u | u | x | n
CCCCCCn1c(N2CCN(c3ccccc3)CC2)nc2c1c(=O)[nH]c(=O)n2C | n | u | n | n | 20.6µM | n
COc1ccc(C(C)(O)c2nc(-c3cccc(F)c3)cs2)cc1 (centres undefined) | n | x | n | n | x | n
O=C(CSc1nc(-c2ccco2)cc(C(F)(F)F)n1)Nc1ccc(C(=O)N2CCCCC2)cc1 | n | n | n | n | 23µM | n
COc1ccccc1NS(=O)(=O)c1ccc(C(=O)N2CCCC(C)C2)cc1 (centres undefined) | n | n | u | n | n | n
CSCCC(NC(=O)c1ccccc1)C(=O)NCCCn1nc(C)cc1C (centres undefined) | n | n | n | n | n | n
CCN(CC(O)CON=C1c2ccccc2-c2ccccc21)S(=O)(=O)c1ccc(C)cc1 (centres undefined) | n | u | n | n | 20.6µM | u
Clc1ccc(OCCOCCOc2cccc3cccnc23)c(Br)c1 | 16µM | n | n | u | n | n
CS(=O)(=O)N(CC(=O)N1CCN(Cc2ccccc2)CC1)c1ccccc1Br | n | n | n | n | n | n
COc1ccc(CNCc2cc3c(C(C)(C)C)nn(-c4ccccc4)c3[nH]c2=O)cc1 | n | n | u | n | 18.4µM | u
